# This is a sample that favours compounds with a hit; in the whole collection about 6.5% have one here.
# FMDV antiviral: blocks foot and mouth disease virus; Potency, µM (top dose mostly 57.9 µM), actives largely listed as inhibitors; AID 1159524; 410,000 tested, 1.2% active; FMDV antiviral cell-based qHTS; calls by dose curve; tested in HEK293T cells; also: read-out not given here; nearly all actives have a fitted effect of over 45% in size
# HCMV inh: human cytomegalovirus inhibition; 410,000 tested, 4.5% active; HFF cells, HCMV-luciferase reporter, 72 h; active compounds read low; activity change, negative = inhibition, % at 57.5 µM; in the data active = activity change below about -60%; inconclusive = no clear call, values can overlap the other calls; inactive = above about -39%
#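 Cell-based, HFFs, 1000 cells/well, 16 h 37C; cpds in DMSO + HCMV-luc, MOI 1 PFU/cell; 72 h 37C; OneGlo luminescence after 5 min RT; norm. to buffer vs Salinomycin 10uM.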
# Vaccinia mCherry: vaccinia inhibition (mCherry reporter). Vaccinia virus mCherry reporter infection, fluorescence. Potency, µM (series often up to 36.5 µM), actives largely listed as inhibitors. 310,000 tested, 0.63% active. AID 720579; calls by dose curve; tested in A549 cells; also: nearly all actives have a fitted effect of over 35% in size
# VACV Venus inh: inhibitors of vaccinia virus (Venus reporter); Vaccinia virus Venus reporter expression, fluorescence; Potency, µM (highest dose often 36.5 µM), most hits filed as inhibitors; 330,000 tested, 0.46% active; AID 720580; calls by dose curve; tested in A549 cells; also: nearly all actives have a fitted effect of over 30% in size
# LASV entry inh: inhibitors of Lassa virus binding or cell entry | Lassa virus pseudotype entry inhibition, cell reporter | Potency, µM (top dose mostly 37.9 µM), most hits filed as inhibitors | 300,000 tested, 1.2% active | AID 540256; calls by dose curve; tested in HEK293 cells; also: nearly all actives have a fitted effect of over 50% in size
# Marburg entry inh: Marburg virus entry inhibition; Marburg virus pseudotyped entry inhibition, cell reporter; Potency, µM (doses to about 37.8 µM), actives largely listed as inhibitors; 300,000 tested, 1.8% active; calls by dose curve; tested in HEK293 cells
# Numbers stand for hits; – = inactive; ? = inconclusive; · = not tested or not shown; ! = repeats disagree; [ ] = remark or other dose.
SMILES,FMDV antiviral,HCMV inh,Vaccinia mCherry,VACV Venus inh,LASV entry inh,Marburg entry inh
CCn1c(=O)c2cc(C(=O)NCCN(C)C)sc2c2ccccc21,–,–,–,?,?,7.1µM
COc1ccc2c(c1)C(C(Nc1ccccc1)c1ccc(Cl)cc1)C(=O)N2C (stereo unspecified),·,–,·,·,·,·
COC(=O)C1=C(C)N(Cc2ccccc2)C(=NCCc2cccnc2)N[C@H]1c1ccc(Br)cc1,?,·,?,13µM,·,·
Cc1ccc(C[n+]2ccccc2)cc1,–,–,–,–,·,·
COc1ccccc1OCC(=O)NN=C(Cc1ccccc1)Cc1ccccc1,–,-63,–,–,–,?
Cc1ccc(C)c(-n2nnnc2SCC(=O)c2ccc3c(c2)NC(=O)CO3)c1,?,-84,·,·,?,?
COc1ccc(S(=O)(=O)NCc2ccc3c(c2)CCN3C(=O)c2ccccc2)cc1OC,–,–,–,–,–,·
O=C(NCCc1ccccn1)C1CC12CCN(C(=O)c1ccccc1Cl)CC2 (stereo unspecified),–,·,–,–,·,·
Cc1nn(Cc2c(Cl)cccc2Cl)c(C)c1NC(=O)c1cc(C(C)C)on1,–,-98.0,–,–,·,·
O=C(Nc1ccccc1)c1ccccc1OCc1ccc(F)cc1,–,–,·,·,·,·
NCCCCCc1nnc(SCc2cccc(Cl)c2)o1,–,–,·,·,–,–
C=CC(=O)Nc1cccc(N(C)c2ccnc(Nc3ccc(N4CCN(C)CC4)cc3)n2)c1,?,·,?,4.5µM,·,·
COC(=O)c1cc(Sc2cccc(Cl)c2Cl)ccn1,?,–,·,·,–,–
COc1cccc(CN2CCN3C(C(=O)Nc4ccccc4)=COC3=NC2=O)c1,·,-62,·,·,·,·
CCOc1ccc(Sc2cc(C(=O)NCCc3ccc(OC)c(OC)c3)c3ccccc3n2)cc1,14µM,–,?,?,–,·
O=C1CC(c2ccco2)Cc2[nH]c(=O)c(C(=O)Nc3ccccc3)cc21 (stereo unspecified),·,·,–,–,·,·
COCc1ccc([C@@H]2C[C@H]3CN(Cc4ccccc4C)C(=O)[C@]34CCCN24)o1,–,–,·,·,·,·
CN(C)c1nc2n(c(=O)n1)[C@H](C#N)CS2,·,·,·,·,·,–
Cc1cc(NC(=O)Cc2ccccc2)c2ccccc2n1,?,-86,·,·,·,·
Cc1ccc(NC(=O)CSc2nc3ccccc3c(=O)n2CCCC(=O)N2CCCC2)cc1,–,–,·,·,?,8.2µM
CCN(CC)c1ccc(NC(=O)c2cnc3ccccn3c2=O)c(C)c1,–,-73,–,–,–,–
Cn1nnnc1Sc1ncnc2scc(-c3cccs3)c12,22µM,·,·,·,·,·
COc1ccccc1NC(=O)c1sc2ncn(Cc3cccc(C)c3)c(=O)c2c1C,·,-102,–,–,–,?
CCC(=O)/C=C1/Sc2ccccc2N1CC,–,?,·,?,–,–
COc1cccc(C(=O)Oc2c(CN3CCOCC3)cc(Cl)c3cccnc23)c1,?,-78,·,·,?,8.2µM
SMILES,FMDV antiviral,HCMV inh,Vaccinia mCherry,VACV Venus inh,LASV entry inh,Marburg entry inh
C[C@H](c1ccccc1)N1C[C@@H](COCc2ccccc2)Oc2cccc(Oc3ccc(F)cc3)c2S1(=O)=O,·,?,·,·,3.53µM,·
Cc1ccc(N(CC(O)Cn2c3ccccc3c3ccccc32)S(=O)(=O)c2ccc(F)cc2)cc1 (stereo unspecified),?,-92,–[7.34 µM],–[7.34 µM],–,?
CCOC(=O)[C@H]1[C@H]2COc3ccc(Cl)cc3[C@@H]2N2C(=O)c3ccccc3NC(=O)[C@@]12C,?,-70,–,–,·,·
O=C(NCc1ccc(F)cc1)c1ccc(S(=O)(=O)N2CCCC2)cc1,–,–,–,–,·,·
O=[N+]([O-])c1ccc(S(=O)(=O)CC(CN2CCOCC2)N2CCOCC2)cc1 (stereo unspecified),–,-101.9,?,?,?,?
COc1ccc(CNCCC(c2ccccc2)c2ccc3c(c2)OCO3)cc1 (stereo unspecified),–,–,?,?,?,?
CCOC(=O)C1=C(N)Oc2cc(O)ccc2C1c1ccccc1 (stereo unspecified),?,–,·,·,·,·
CC(C)(C)C1CCC(CN2C(Nc3ccccc3)=NC[C@@H]2Cc2ccccc2)CC1 (stereo partly specified),?,-76,?,?,·,·
COc1ccc(NC(=O)CSc2nnc(-c3cccc(O)c3)o2)cc1,–,–,?,–,–,?
CS(=O)(=O)c1ccc(-c2cccc3c2OC(CNC(=O)c2ccnc(Cl)c2)C3)cc1 (stereo unspecified),–,·,–,–,·,·
COC1CCCC(c2nc(N)nc(SC)c2C#N)C1 (stereo unspecified),·,·,·,·,·,–
O=C(NCc1ccc2c(c1)OCO2)c1ccc2c(c1)N(Cc1c(F)cccc1Cl)C(=O)CS2,–,-78,–,–,?,?
COCCCNC(=S)N1CCN(c2nc(-c3ccc(Cl)cc3)cs2)CC1,?,-92.1,?,?,·,·
Cc1ccccc1Cn1cnc2nc3c(cc2c1=O)CC(C)CC3 (stereo unspecified),–,–,–,–,–,·
CCc1nc(SCc2ccc(Br)cc2)n[nH]1,–,–,–,–,–,?
Cc1cc(C(=O)N/N=C/c2cc(Br)cc(Br)c2OC(=O)c2cccc(F)c2)n[nH]1,–,-96,?,–,12µM,18µM
CC1CCN(CC(O)COCCOc2ccc(Br)cc2)CC1 (stereo unspecified),–,?,–,–,–,–
COc1ccccc1C(CCNCc1ccccc1)c1ccc(OC(C)C)cc1 (stereo unspecified),?,-101.5,·,·,·,·
COc1cc(Br)cc(/C=C/c2ccc3cccc(O)c3n2)c1O,–,–,·,·,·,·
COc1ccccc1NC(=O)N1CCN(c2cccc(C(F)(F)F)c2)CC1,?,–,·,·,–,–
CCOC(=O)C1CCN(C(c2ccc(OCC)cc2)c2c(O)cc(C)n(CCOC)c2=O)CC1 (stereo unspecified),–,–,–,–,–,·
COc1ccc(OC)c(-n2c(CN3CCC(C(N)=O)CC3)nc3ccccc3c2=O)c1,–,–,·,·,–,–
Cc1c(C(=O)NCC(c2ccco2)N2CCCC2)sc2ccccc12 (stereo unspecified),–,–,–,–,–,11µM
COc1ccc(NS(=O)(=O)c2cc(NC(=O)C(CC(C)C)NC(N)=O)ccc2N2CCOCC2)cc1 (stereo unspecified),–,-68,·,·,·,·
COc1cccc(-c2nc3c(Nc4cccc(F)c4)nccc3[nH]2)c1F,·,–,·,·,·,·
CCCNS(=O)(=O)c1ccc(CCC(=O)N2CCN(c3ccc(OC)cc3)CC2)cc1,·,?,?,–,–,–
O=C(Nc1ccc(N2CCCC2)c(Cl)c1)c1ccco1,·,-90,–,–,12µM,?
O=C(Nc1ccccc1)c1cc2ccccc2o1,–,–,–,–,10µM,?
CCOC(=O)c1c2c3c(c(Cl)ccc3[nH]c1=O)C(=O)c1ccccc1-2,–,-97,–,–,–,–
CCOC(=O)N1CCc2c(sc(NCc3cccs3)c2C(=O)Nc2cc(OC)ccc2OC)C1,–,–,–,–,–,·

# From PubChem BioAssay
